Results taken from PubChem BioAssay (EPA / NIEHS).
Where “and” joins values, the source holds several entries; their conditions need not be identical. Equal values may be shown once. Records with an inconclusive call do not appear. More than one record can exist for a structure, and the calls need not agree. Calls of active or inactive are those of the source. The calls were made as follows, unless noted: active = hit-call score of the fitted dose curve at least 0.9, where 1 is the maximum; inactive = score below 0.9.

Legend:
[1] = read-out: Interleukin 17F (IL17F), IL17F (gene 112744); test: BSK_BT_xIL17F: BioMAP Diversity Plus: BT Assay for Interleukin 17F (IL17F) Biomarker Activity (AID 2284243); details: primary human B cells with PBMC
How it was run: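 Luminex readout of IL-17F secretion, 24 h; cells: human B cells with PBMC; positive-direction analysis, DMSO control.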

[2] = read-out: Actin alpha 1 (ACTA1), ACTA1 (gene 58); test: BSK_MyoF_ACTA1: BioMAP Diversity Plus: MyoF Assay for Actin alpha 1 (ACTA1) Biomarker Activity (AID 2284244); details: primary human lung fibroblasts
How it was run: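 alpha-SMA levels read by ELISA against DMSO baseline, 24 h post-dose, in primary human lung fibroblasts. Parallel cultures stained with 0.1% SRB after 10% TCA fixation (560 nm) to flag overt cytotoxicity.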

[3] = read-out: Interleukin 2 (IL2), IL2 (gene 3558); test: BSK_BT_xIL2: BioMAP Diversity Plus: BT Assay for Interleukin 2 (IL2) Biomarker Activity (AID 2284245); details: primary human B cells with PBMC
How it was run: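 Secreted IL-2 was read by Luminex xMAP from B cells co-cultured with PBMC (human primary) 24 h post-dosing; activity was analysed as gain of signal relative to DMSO vehicle.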

[4] = read-out: Basic fibroblast growth factor (bFGF), FGF2 (gene 2247); test: BSK_MyoF_bFGF: BioMAP Diversity Plus: MyoF Assay for Basic fibroblast growth factor (bFGF) Biomarker Activity (AID 2284246); details: primary human lung fibroblasts
How it was run: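 bFGF was measured by ELISA in primary human lung fibroblasts 24 h after chemical addition. Signal was analysed as positive-direction change relative to DMSO baseline.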

[5] = read-out: Collagen IV, COL4A1 (gene 1282); test: BSK_MyoF_CollagenIV: BioMAP Diversity Plus: MyoF Assay for Collagen IV Biomarker Activity (AID 2284247); details: primary human lung fibroblasts
How it was run: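 Collagen IV quantified by ELISA in human lung fibroblast cultures 24 h after chemical treatment, with DMSO as baseline. Parallel SRB staining (0.1% SRB after TCA fixation, 560 nm) flags overt cytotoxicity.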

[6] = read-out: Monokine induced gamma interferon (MIG), CXCL9 (gene 4283); test: BSK_KF3CT_MIG: BioMAP Diversity Plus: KF3CT Assay for Monokine induced gamma interferon (MIG) Biomarker Activity (AID 2284248); details: primary human keratinocytes with fibroblasts
How it was run: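 MIG in dosed human skin co-cultures was measured by ELISA at 24 h, relative to DMSO.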

[7] = read-out: Vascular cell adhesion molecule 1 (VCAM1), VCAM1 (gene 7412); test: BSK_BF4T_VCAM1: BioMAP Diversity Plus: BF4T Assay for Vascular cell adhesion molecule 1 (VCAM1) Biomarker Activity (AID 2284249); details: primary human bronchial epithelial cells with fibroblasts
How it was run: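 Cell-surface VCAM-1 quantified by ELISA after 24 h chemical exposure of human bronchial epithelial/dermal fibroblast co-cultures, with SRB staining in parallel wells for cytotoxicity; DMSO baseline, positive-direction fitting.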

[8] = read-out: Collagen I, COL1A1 (gene 1277); test: BSK_hDFCGF_CollagenI: BioMAP Diversity Plus: hDFCGF Assay for Collagen I Biomarker Activity (AID 2284250); details: primary human foreskin fibroblasts
How it was run: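 Collagen I quantified by ELISA 24 h after chemical dosing of human dermal fibroblast primary cells, with parallel SRB staining (0.1%, TCA-fixed, 560 nm) for overt cytotoxicity.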

[9] = read-out: Interferon-inducible T-cell alpha chemoattractant (ITAC), CXCL11 (gene 6373); test: BSK_hDFCGF_ITAC: BioMAP Diversity Plus: hDFCGF Assay for Interferon-inducible T-cell alpha chemoattractant (ITAC) Biomarker Activity (AID 2284251); details: primary human foreskin fibroblasts
How it was run: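 Chemical dosing of primary human foreskin fibroblast cultures preceded ELISA measurement of I-TAC at 24 h. Response was analysed in the positive direction using DMSO as baseline, while parallel SRB staining measured cytotoxicity.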

[10] = read-out: Plasminogen activator inhibitor-1 (PAI1), SERPINE1 (gene 5054); test: BSK_KF3CT_PAI1: BioMAP Diversity Plus: KF3CT Assay for Plasminogen activator inhibitor-1 (PAI1) Biomarker Activity (AID 2284252); details: primary human keratinocytes with fibroblasts
How it was run: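 PAI-1 levels quantified by ELISA after 24 h compound exposure of primary human skin keratinocytes co-cultured with fibroblasts. Activity is the gain relative to DMSO; cytotoxicity tracked in parallel cultures via SRB staining.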

[11] = read-out: Monocyte Chemoattractant Protein-1 (MCP1), CCL2 (gene 6347); test: BSK_IMphg_MCP1: BioMAP Diversity Plus: IMphg Assay for Monocyte Chemoattractant Protein-1 (MCP1) Biomarker Activity (AID 2284253); details: primary human endothelial cells with macrophages
How it was run: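 ELISA readout of MCP-1 at 24 hours in IMphg co-cultures of venular endothelial cells and macrophages, normalised to DMSO; parallel cultures stained with sulforhodamine B for overt cytotoxicity.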

[12] = read-out: Interleukin-8 (IL8), CXCL8 (gene 3576); test: BSK_KF3CT_IL8: BioMAP Diversity Plus: KF3CT Assay for Interleukin-8 (IL8) Biomarker Activity (AID 2284254); details: primary human keratinocytes with fibroblasts
How it was run: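 Using parallel SRB-stained cultures to flag overt toxicity, the study quantified IL-8 by ELISA in human keratinocyte–foreskin fibroblast co-cultures 24 h after dosing, with DMSO as negative control and baseline.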

[13] = read-out: Plasminogen activator inhibitor-1 (PAI1), SERPINE1 (gene 5054); test: BSK_MyoF_PAI1: BioMAP Diversity Plus: MyoF Assay for Plasminogen activator inhibitor-1 (PAI1) Biomarker Activity (AID 2284256); details: primary human lung fibroblasts
How it was run: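 In this multiplexed primary-cell system, fibroblasts from human lung received compound for 24 h before ELISA detection of PAI-1; overt toxicity was checked by SRB (0.1%, TCA-fixed, 560 nm) in parallel wells.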

[14] = read-out: CD69, CD69 (gene 969); test: BSK_IMphg_CD69: BioMAP Diversity Plus: IMphg Assay for CD69 Biomarker Activity (AID 2284257); details: primary human endothelial cells with macrophages
How it was run: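 Readout is ELISA for CD69 in primary human venular endothelial cell/macrophage co-culture, taken at 24 h post-dosing. SRB staining of parallel cultures gauged overt cytotoxicity; signal increase versus DMSO defined activity.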

[15] = read-out: Eotaxin 3, CCL26 (gene 10344); test: BSK_BF4T_Eotaxin3: BioMAP Diversity Plus: BF4T Assay for Eotaxin 3 Biomarker Activity (AID 2284258); details: primary human bronchial epithelial cells with fibroblasts
How it was run: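 ELISA measurement of Eotaxin-3 after 24 h chemical exposure in a bronchial epithelial/dermal fibroblast co-culture, with DMSO as baseline. Parallel SRB staining (0.1% SRB after 10% TCA fixation, 560 nm) flagged overt cytotoxicity.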

[16] = read-out: Monocyte Chemoattractant Protein-1 (MCP1), CCL2 (gene 6347); test: BSK_BF4T_MCP1: BioMAP Diversity Plus: BF4T Assay for Monocyte Chemoattractant Protein-1 (MCP1) Biomarker Activity (AID 2284259); details: primary human bronchial epithelial cells with fibroblasts
How it was run: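 MCP-1 ELISA readout taken 24 h after dosing in the BF4T system (bronchial epithelial cells plus dermal fibroblasts). Parallel SRB total-protein staining flagged cytotoxicity; DMSO served as baseline, positive fitting direction.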

[17] = read-out: Intercellular Adhesion Molecule 1 (ICAM1), ICAM1 (gene 3383); test: BSK_BF4T_ICAM1: BioMAP Diversity Plus: BF4T Assay for Intercellular Adhesion Molecule 1 (ICAM1) Biomarker Activity (AID 2284260); details: primary human bronchial epithelial cells with fibroblasts
How it was run: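 ICAM-1 levels measured by ELISA after 24 h chemical treatment of bronchial epithelial cell/dermal fibroblast co-cultures, read against DMSO baseline. Overt cytotoxicity checked in parallel cultures by sulforhodamine B staining.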

[18] = CCTE_Mundy_HCI_hNP1_CellTiter: CCTE's Cell Titer-Glo 2 Assay in human neuroprogenitor cells for Viability, Mundy Lab (AID 2284241; active = hit-call score of the fitted dose curve at least 0.9, where 1 is the maximum)
How it was run: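 Measures ATP content in human neural progenitors derived from WA09 embryonic cells. Read-out at 26.5 hours after dosing, with DMSO serving as the negative control and baseline.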

[19] = read-out: Macrophage Inflammatory Protein-1 Alpha (MIP1a), CCL3 (gene 6348); test: BSK_IMphg_MIP1a: BioMAP Diversity Plus: IMphg Assay for Macrophage Inflammatory Protein-1 Alpha (MIP1a) Biomarker Activity (AID 2284255); details: primary human endothelial cells with macrophages
How it was run: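 MIP-1a protein levels were quantified by ELISA after 24 h treatment of human endothelial cell–macrophage co-cultures, compared with DMSO. Parallel cultures were fixed with TCA and stained with 0.1% SRB to gauge overt cytotoxicity.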

Measured: AC50

O=C(O)C=C(C(F)(F)F)C(F)(F)F
inactive: [2] | [4] | [5] | [6] | [7] | [8] | [9] | [10] | [11] | [12] | [13] | [14] | [15] | [16] | [17]
active: [1] 10.4 µM and 8.84 µM | [3] 10.1 µM and 5.58 µM | [11] 42.6 µM | [15] 10.8 µM

C=CC(=O)OCC(F)(F)C(F)(F)C(F)(F)C(F)(F)COC(=O)C=C
active: [1] 4.17 µM and 2.81 µM | [2] 8.86 µM and 9.38 µM | [3] 11.2 µM and 9.62 µM | [4] 18.2 µM and 14.5 µM | [5] 12.4 µM and 14.3 µM | [6] 21.5 µM and 29.6 µM | [9] 6.61 µM and 5.23 µM | [10] 23.3 µM and 43 µM | [11] 30 µM | [12] 17.3 µM and 18.9 µM | [13] 15.4 µM and 16.7 µM | [14] 30 µM | [15] 21.9 µM and 30 µM | [16] 11.2 µM and 15.5 µM | [17] 9.07 µM and 16.9 µM
inactive: [18] | [8]

FC(F)(F)C(F)(F)C(F)(F)C(F)(F)C(F)(F)C(F)(F)CC1CO1 (configuration not stated)
not listed: [7] | [19]
inactive: all other assays above

OCC(F)(F)C(F)(F)C(F)(F)C(F)F
inactive: [18] | [1] | [2] | [3] | [4] | [5] | [6] | [7] | [8] | [9] | [10] | [11] | [12] | [13] | [14] | [15] | [16] | [17]
active: [10] 1.23 µM

FC(F)(I)C(F)(F)C(F)(F)C(F)(F)I
inactive: [8] | [11] | [12] | [19] | [14] | [15]
active: [1] 30 µM and 47.7 µM and 43.1 µM | [2] 48.6 µM and 49 µM and 34.3 µM | [3] 54.7 µM and 47.8 µM and 43.6 µM | [4] 51.4 µM and 45.9 µM | [5] 50.6 µM and 50.7 µM and 51.6 µM | [6] 58.1 µM and 47.2 µM and 51.6 µM | [9] 29.2 µM and 46.2 µM and 52 µM | [10] 52.5 µM and 47 µM and 54.9 µM | [12] 45.8 µM and 47.4 µM | [13] 55.6 µM and 46 µM and 56.7 µM | [14] 10.1 µM | [15] 57.1 µM and 50.6 µM | [16] 38 µM and 42.1 µM and 42.5 µM | [17] 45.7 µM and 47.8 µM and 51.6 µM

FC(F)(F)C(F)(F)C(F)(F)CI
inactive: [18] | [1] | [2] | [3] | [4] | [5] | [6] | [7] | [8] | [9] | [10] | [11] | [12] | [19] | [13] | [14] | [15] | [16] | [17]
active: [9] 220 nM

O=C(O)C(F)(F)C(F)(F)C(F)(F)C(F)(F)F
not listed: [18]
inactive: all other assays above

CC(C)(C)C(=O)CC(=O)C(F)(F)C(F)(F)C(F)(F)F
active: [16] 49.9 µM
inactive: [18] | [1] | [2] | [3] | [4] | [5] | [6] | [7] | [8] | [9] | [10] | [11] | [12] | [13] | [14] | [15] | [16] | [17]

FC1CC(F)(F)C(F)(F)C1(F)F (configuration not stated)
not listed: [18] | [19]
inactive: all other assays above

O=P(O)(O)OCCC(F)(F)C(F)(F)C(F)(F)C(F)(F)C(F)(F)C(F)(F)F
active: [9] 5830 nM
inactive: [18] | [1] | [2] | [3] | [4] | [5] | [6] | [8] | [9] | [10] | [11] | [12] | [13] | [14] | [15] | [16] | [17]

O=C(O)C(F)(F)C(F)(F)C(F)(F)C(F)(F)C(F)(F)C(F)(F)C(F)(F)C(F)(F)Cl
active: [2] 50.7 µM and 43.8 µM | [5] 7.89 µM | [6] 45.7 µM and 54.2 µM | [9] 29 µM and 36.7 µM | [10] 32.8 µM and 37.8 µM | [11] 48.6 µM | [12] 55.2 µM and 45.8 µM | [13] 48.2 µM and 48.5 µM | [14] 41.5 µM and 30 µM | [15] 8.26 µM and 1.05 µM | [16] 40.4 µM and 45.9 µM | [17] 41.4 µM and 40 µM
inactive: [18] | [1] | [3] | [4] | [5] | [8]
